Inconclusive results are not listed. The source made the active and inactive calls. Calls follow the shape of the dose curve; as a rule, active = well fitted cell-killing curve with a large enough effect; inconclusive = small, poorly fitted or top-dose-only effect, or effect the other way; inactive = no such curve, though single readings can be large or run the other way.
What follows are compounds tested on HeLa (assay: Confirmatory qHTS for gynecologic anti-cancer compounds from libraries of approved drugs and bioactive compounds). Settings: gynecologic cancer cell panel viability, ATPlite luminescence, 48 h; series mostly up to 57.6 µM.
Outline: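 Cells (1,000/well) were plated, left 16 h at 37 C/5% CO2, then given compound at 11 concentrations (1:3) from 57.5 uM to 0.977 nM for 48 h. ATPlite luminescence after 15 min at room temperature gave IC50 values.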
Also: nearly all actives have a fitted effect of over 55% in size.
Potency is read from the fitted curve at half-maximal effect.

| SMILES | Potency |
| --- | --- |
| Cc1cc(SCc2sc(-c3ccc(C(F)(F)F)cc3)nc2C)ccc1OCC(=O)O | inactive |
| CNC(=O)c1ccccc1Sc1ccc2c(/C=C/c3ccccn3)n[nH]c2c1 | 3.06 µM (active) |
| CC[C@]1(O)C[C@H]2CN(CCc3c([nH]c4ccccc34)[C@@](C(=O)OC)(c3cc4c(cc3OC)N(C=O)[C@H]3[C@@](O)(C(=O)OC)[C@H](OC(C)=O)[C@]5(CC)C=CCN6CC[C@]43[C@@H]65)C2)C1 | 0.273 µM (active) |
| Cc1nc2ccc(CN(C)c3ccc(C(=O)NC(CCC(=O)O)C(=O)O)s3)cc2c(=O)[nH]1 (centres undefined) | 0.0544 µM (active) |
| CC(C)n1c(/C=C/[C@@H](O)C[C@@H](O)CC(=O)O)c(-c2ccc(F)cc2)c2ccccc21 | 5.44 µM (active) |
| CN(Cc1cnc2nc(N)nc(N)c2n1)c1ccc(C(=O)N[C@@H](CCC(=O)O)C(=O)O)cc1 | inactive |
| CN(c1nccc(=O)[nH]1)C1CCN(c2nc3ccccc3n2Cc2ccc(F)cc2)CC1 | inactive |
| CCc1nc(C(N)=O)c(Nc2ccc(N3CCC(N4CCN(C)CC4)CC3)c(OC)c2)nc1NC1CCOCC1 | 3 µM (active) |
| CCCCc1oc2ccccc2c1C(=O)c1cc(I)c(OCCN(CC)CC)c(I)c1 | 50.1 µM (active) |
| CNC(=O)c1ccccc1Nc1nc(Nc2ccc(N3CCOCC3)cc2OC)ncc1Cl | 0.769 µM (active) |
| O=C(NOCC1CC1)c1ccc(F)c(F)c1Nc1ccc(I)cc1Cl | 9.68 µM (active) |
| O=C(O)C1(Cc2cccc(Nc3nccs3)n2)CCC(Oc2cccc(Cl)c2F)CC1 (centres undefined) | 1.22 µM (active) |
| Fc1cc(-c2cccc3ncc(-c4cnn(C5CCNCC5)c4)nc23)cc(F)c1CN1CCOCC1 | 24.3 µM (active) |
| Cc1c(NC(=O)OCC2COCCN2)cn2ncnc(Nc3ccc4c(cnn4Cc4cccc(F)c4)c3)c12 (centres undefined) | 34.3 µM (active) |
| CC(C)Oc1ccc2c(=O)c(-c3ccccc3)coc2c1 | 21.7 µM (active) |
| COc1cccc2cc(-c3nc(C4CCC(C(=O)O)CC4)n4ncnc(N)c34)[nH]c12 (centres undefined) | 4.85 µM (active) |
| CC(=O)O[C@H]1C(=O)[C@@]2(C)[C@H]([C@H](OC(=O)c3ccccc3)[C@]3(O)C[C@H](OC(=O)[C@H](O)[C@@H](NC(=O)c4ccccc4)c4ccccc4)C(C)=C1C3(C)C)[C@]1(OC(C)=O)CO[C@@H]1C[C@@H]2O | 0.0163 µM (active) |

| SMILES | Potency |
| --- | --- |
| Cc1cc(Nc2cc(N3CCN(C)CC3)nc(Sc3ccc(NC(=O)C4CC4)cc3)n2)n[nH]1 | 1.09 µM (active) |
| Cn1cnc([N+](=O)[O-])c1Sc1ncnc2nc[nH]c12 | 4.85 µM (active) |
| C[C@]12CCC(=O)C=C1CC[C@@H]1[C@@H]2[C@@H](O)C[C@@]2(C)[C@H]1CC[C@]2(O)C(=O)CO | inactive |
| CCCc1nn(C)c2c(=O)[nH]c(-c3cc(S(=O)(=O)N4CCN(C)CC4)ccc3OCC)nc12 | inactive |
| O=C1N(c2ccccc2)c2ccccc2C1(Cc1ccncc1)Cc1ccncc1 | inactive |
| Cc1cc(CN2CCN(c3c(Br)cnc4nc(-c5ccc(N6CCN(C)CC6)cc5)[nH]c34)CC2)no1 | 3.06 µM (active) |
| NC(=O)c1cnc(-c2ccc(C3(N)CCC3)cc2)c(-c2ccccc2)c1 | 30.6 µM (active) |
| COc1cc(N2CCC(N3CCN(C)CC3)CC2)ccc1Nc1ncnc(Nc2ccccc2S(=O)(=O)C(C)C)n1 | 8.63 µM (active) |
| NCCOc1cc(C(=O)Nc2cc(OCCN)c3ccccc3n2)nc(C(=O)Nc2cc(OCCN)c3ccccc3n2)c1 | 19.3 µM (active) |
| O=C(CCCCCCC(=O)Nc1ccccc1)NO | 3.43 µM (active) |
| CCN1CCN(Cc2ccc(Nc3ncc(F)c(-c4cc(F)c5nc(C)n(C(C)C)c5c4)n3)nc2)CC1 | 17.2 µM (active) |
| Cc1ccc2nc(N)[nH]c(=O)c2c1Sc1ccncc1 | 8.63 µM (active) |
| CCCCN(CCCC)C(=O)CN1C[C@H](c2ccc3c(c2)OCO3)[C@@H](C(=O)O)[C@@H]1c1ccc(OC)cc1 | inactive |
| Cn1cnc2c(F)c(Nc3ccc(Br)cc3F)c(C(=O)NOCCO)cc21 | inactive |
| CC(C)C[C@H](NC(=O)[C@@H](NC(=O)c1cccc(-c2ccccc2)n1)[C@@H](C)O)B(O)O | 24.3 µM (active) |
| Cc1ccc(C(=O)Nc2ccc(CN3CCN(C)CC3)c(C(F)(F)F)c2)cc1C#Cc1cnc2cccnn12 | 1.72 µM (active) |
| O=C(O)c1ccc(Nc2ncc3c(n2)-c2ccc(Cl)cc2C(c2c(F)cccc2F)=NC3)cc1 | 7.69 µM (active) |

— PubChem BioAssay AID1345085 (National Center for Advancing Translational Sciences (NCATS), 2018)
